Source: PubChem (National Center for Advancing Translational Sciences (NCATS))
PLK1 PBD block – PLK1 (human) polo-box domain binding inhibition | Plk1 PBD binding of FITC phosphopeptide, fluorescence polarization | Potency, µM, without a hit: max response, negative = inhibition, usual class: inhibitors | 360,000 tested, 2.8% active | AID 720504; also: potency is read from the fitted curve at half-maximal effect; series mostly up to about 57 µM; % is scaled to controls: 0 for no effect and ±100 for the full control effect; nearly all actives have a fitted effect of over 65% in size
Target sequence (P53350 whole entry, looked up, the tested form may be a part): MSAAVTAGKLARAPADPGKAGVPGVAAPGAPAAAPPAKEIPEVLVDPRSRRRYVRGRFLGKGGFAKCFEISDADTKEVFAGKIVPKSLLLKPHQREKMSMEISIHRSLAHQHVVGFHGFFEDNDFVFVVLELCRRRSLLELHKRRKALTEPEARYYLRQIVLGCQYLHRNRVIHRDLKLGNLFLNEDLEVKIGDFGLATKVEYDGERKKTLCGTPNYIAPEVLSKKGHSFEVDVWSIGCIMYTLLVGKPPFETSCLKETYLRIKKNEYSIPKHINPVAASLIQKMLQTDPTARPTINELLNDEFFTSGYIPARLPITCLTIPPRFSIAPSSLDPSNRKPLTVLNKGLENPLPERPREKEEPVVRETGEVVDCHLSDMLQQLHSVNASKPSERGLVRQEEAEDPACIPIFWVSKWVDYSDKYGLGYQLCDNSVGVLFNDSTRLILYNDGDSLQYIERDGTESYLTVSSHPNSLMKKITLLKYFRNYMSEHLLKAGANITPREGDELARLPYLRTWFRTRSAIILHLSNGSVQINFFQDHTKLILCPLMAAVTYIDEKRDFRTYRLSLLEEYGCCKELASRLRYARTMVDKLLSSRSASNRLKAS
BAZ2B inh – inhibitors of human BAZ2B bromodomain; Q9UIF8; AlphaScreen BAZ2B-H3K14Ac peptide displacement; Potency, µM (doses to about 114 µM), for the others: at the highest dose activity change, negative = inhibition, hits mostly inhibitors; 360,000 tested, 4.4% active; also: potency is read from the fitted curve at half-maximal effect; % is scaled to controls: 0 for no effect and ±100 for the full control effect; nearly all actives have a fitted effect of over 60% in size
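Complex of BAZ2B and biotin-H3K14Ac (50 nM apiece) forms over 30 min at RT, then faces library compounds up to 110 uM for another 30 min; AlphaScreen beads added, 20 min dark incubation, luminescence read.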
JMJD2A Tudor – JMJD2A Tudor domain (human) inhibition | O75164 | AlphaScreen JMJD2A-Tudor / H3K4me3 peptide binding | Potency, µM (top dose mostly 114 µM), inactives show at the highest dose activity change, negative = inhibition, hits mostly inhibitors | 390,000 tested, 4.4% active | AID 504339; also: potency is read from the fitted curve at half-maximal effect; % is scaled to controls: 0 for no effect and ±100 for the full control effect; nearly all actives have a fitted effect of over 50% in size
HP1b chromo inh – blocks HP1-beta chromodomain binding to methylated histone tails; P83916; AlphaScreen HP1-beta / biotin-H3K9me3 peptide binding; Potency, µM (top dose mostly 114 µM), for inactives: at the top dose activity change, negative = inhibition, usual class: inhibitors; 390,000 tested, 0.56% active; AID 540317; also: potency is read from the fitted curve at half-maximal effect; nearly all actives have a fitted effect of over 70% in size
Target sequence (P83916 whole entry, looked up): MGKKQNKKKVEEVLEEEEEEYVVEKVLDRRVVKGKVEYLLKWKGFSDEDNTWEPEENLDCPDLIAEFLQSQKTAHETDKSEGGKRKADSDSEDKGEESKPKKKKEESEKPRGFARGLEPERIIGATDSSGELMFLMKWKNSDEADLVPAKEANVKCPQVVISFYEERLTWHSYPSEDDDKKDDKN
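HP1-beta protein (50 nM final) preincubated 30 min at room temperature with biotinylated H3(1-18)K9me3 peptide (50 nM) in PBS pH 7.4, 0.01% Tween-20, then compound added for 30 min. AlphaScreen streptavidin donor/nickel chelate acceptor beads (10 ug/mL final), 30 min dark, luminescence read.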
G9a inh – inhibitors of human histone lysine methyltransferase G9a | 350,000 tested, 8.8% active | G9a H3K9 monomethylation, AlphaScreen, 2 h | AID 504332 | Potency, µM (highest dose often 102 µM), for inactives: at the highest dose activity, negative = inhibition, actives largely listed as inhibitors | Q96KQ7; also: potency is read from the fitted curve at half-maximal effect; % is scaled to controls: 0 for no effect and ±100 for the full control effect; nearly all actives have a fitted effect of over 75% in size
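AlphaScreen detection with an anti-monomethyl H3K9 antibody quantified product after a 2 h room-temperature reaction containing 500 nM biotinylated H3K9 peptide, 20 µM SAM and 20 nM enzyme, which had been preincubated 15 min with compound.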
PI5P4K alpha inh – blocks human PI5P4K alpha kinase activity; 330,000 tested, 1.2% active; max response, %; AID 652105; PI5P4Kalpha enzyme, ADP-Glo luminescence, 60 min; hits give low values; P48426; active = max response of -50% or lower; inconclusive = between -30% and -50%; inactive = -30% or higher; also: value at the top dose of about 77 µM; % is scaled to controls: 0 for no effect and ±100 for the full control effect
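Human PI5P4Kalpha with substrate in 0.038 M HEPES pH 7.4, 0.28 mM EGTA, 0.1% CHAPS, 5% DMSO; reaction started with 5 microM ATP (final), 60 min at room temperature. ADP formed read by ADP-Glo luminescence.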
Active calls of the source: *; ? = inconclusive; . = no result given; [ ] = remark or other dose. Only some compounds are listed: those with a hit (about 12% of all), similar ones and a draw of the others. Unless noted, calls follow the shape of the dose curve; as a rule, active = well fitted curve in the direction sought with a large enough effect; inconclusive = small, poorly fitted or top-dose-only effect, or another doubt; inactive = no such curve, though single readings can be large; an effect the other way counts as inactive or inconclusive.

SMILES	PLK1 PBD block	BAZ2B inh	JMJD2A Tudor	HP1b chromo inh	G9a inh	PI5P4K alpha inh
CCCc1cc(=O)[nH]c(SCC(=O)C(C)(C)C)n1	-14.5%	11.5%	-14.3%	6.4%	70.8µM*	-0.1
O=C(Cc1coc2cc(O)ccc12)N1CCN(S(=O)(=O)c2ccc(Br)cc2)CC1	-6.7%	.	-33.2%	-0.6%	.	?
CC(=O)NC(=S)NNC(=O)COc1ccc(Br)cc1	26.7µM*	9.3%	25.1µM*	0.4%	1.78µM*	-17.1
CCOC(=O)/C(=N\Nc1ccc(Cl)cc1)Sc1nnc(-c2ccc(OC)cc2)n1C	-5.8%	?	-23.4%	34.6%	10µM*	-1.9
Cc1sc2nc(CSC(C)C(=O)NC3(C#N)CCCCC3)[nH]c(=O)c2c1C (stereo not drawn)	?	-11.0%	-3.4%	22.4%	44.7µM*	1.1
Cc1ccc(C(=O)N(C)Cc2ccc(N3CCOCC3)cc2)cc1S(=O)(=O)NCc1ccccc1	-5.5%	-29.2%	-21.9%	11.0%	-0.4%[12.7 µM]	-4.0
COC(=O)C1=C(C)N(Cc2ccc(C)cc2)C(=O)/C1=C\c1ccc(O)c(OC)c1	0.2%	50.1µM*	25.1µM*	22.4µM*	18.7%[2.33 µM]	1.1
O=C(O)C1CCNCC1	.	.	.	.	-14.9%[59 µM]	.
COc1cc2ncc(C(=O)c3ccccc3)c(N3CCN(Cc4ccccc4)CC3)c2cc1OC	2.8%	?	22.4µM*	?	35.5µM*	4.5
CSC1=NCCN1C(=O)C(C)Oc1ccccc1 (stereo not drawn)	29.9µM*	-4.2%	-26.2%	18.6%	9.1%[59 µM]	-1.1
CCc1ccc(-c2csc(NC(=O)Oc3ccccc3)n2)cc1	?	-33.1%	-30.8%	-5.9%	44.7µM*	5.2
C/C(Cc1ccccc1)=N\NC(=O)CNC(=O)c1ccc(Br)cc1	26.7µM*	-1.1%	-27.8%	3.2%	-1.7%[59 µM]	-8.5
CC(=O)c1cccc(NC(=O)c2c(C)nn(-c3ccc(F)cc3)c2-n2cccc2)c1	.	-26.0%	-0.3%	53.3%	1.7%[59 µM]	.
COc1cc(OC)c(NS(=O)(=O)c2cc(C(=O)NCCCN3CCOCC3)ccc2C)cc1Cl	1.5%	.	.	.	.	-14.1
CCOC(=O)C1=C(COC(=O)/C=C/c2ccco2)NC(=O)NC1C (stereo not drawn)	?	50.1µM*	28.2µM*	?	27.6%[0.501 µM]	-53.8*
Cc1ccc(S(=O)(=O)N(CCC(=O)O)c2ccccc2)cc1	0.3%	-6.2%	-4.8%	30.2%	56.2µM*	-5.9
O=C(NC(=S)Nc1ccc(NC(=O)c2cccs2)cc1)c1ccco1	18.9µM*	-3.7%	?	?	-12.6%[59 µM]	0.9
O=C(CCCn1c(=O)c2ccccc2n(CC(=O)Nc2ccc(F)cc2F)c1=O)NCc1ccccc1Cl	.	-9.7%	-18.2%	-5.0%	4.8%[59 µM]	.
Cc1ccc(-n2c(=O)c3oc4ccccc4c3n(Cc3cccc(F)c3)c2=O)cc1C	.	?	-15.4%	28.2%	-35.5%[59 µM]	.
Cn1c(-c2ccncc2)nc2ccccc21	-8.4%	9.5%	-13.6%	18.5%	0.8%[0.501 µM]	-5.5
Cc1ccc(OCC(=O)N(Cc2nnc(-c3ccccc3Cl)o2)C2CC2)cc1C	0.0%	9.1%	-1.7%	36.1%	6.6%[12.7 µM]	-0.1
C/C(=N\Nc1nc2ccccc2[nH]1)c1ccc(N2CCOCC2)cc1	-0.2%	20µM*	35.5µM*	?	50.1µM*	-11.3
CCOC(=O)C1CCN(C(=O)Cn2nc(C)n3c(cc4sccc43)c2=O)CC1	.	-0.4%	-3.6%	14.1%	-1.0%[59 µM]	.
COc1ccc(CN(C)CC(=O)NC(C)c2ccccc2)c(OC)c1 (stereo not drawn)	-3.5%	56.2µM*	1.78µM*	?	?	-2.8
CCN(c1ccccc1)S(=O)(=O)c1ccc(C(=O)Nc2nnc(COC)o2)cc1	-4.3%	56.2µM*	56.2µM*	44.2%	4.7%	1.1
SMILES	PLK1 PBD block	BAZ2B inh	JMJD2A Tudor	HP1b chromo inh	G9a inh	PI5P4K alpha inh
CC(NCc1ccccc1)c1ccccc1O (stereo not drawn)	-1.7%	-0.8%	-11.0%	0.8%	-2.3%[59 µM]	2.8
CCOC(=O)C(=O)/C(C#N)=C/Nc1ccc(F)cc1	-4.2%	?	4.1%	39.3%	35.5µM*	-9.7
O=C(CNC(=O)c1ccc([N+](=O)[O-])cc1)c1ccccc1	2.7%	6.0%	-6.6%	17.4%	-3.0%	.
CCOC(=O)C(NC(=O)c1cccnc1)(Nc1cccc(C)n1)C(F)(F)F (stereo not drawn)	-5.8%	1.3%	-3.7%	28.4%	5.9%[2.33 µM]	-1.6
CCOC(=O)c1c(C)nc2c(c1-c1ccc(OC)c(OC)c1)C(=O)c1ccccc1-2	-6.5%	-6.3%	-16.8%	7.3%	-7.3%	.
CC1CC(=O)N(c2ccc(N(C)Cc3ccccc3)c([N+](=O)[O-])c2)C1=O (stereo not drawn)	-1.5%	11.2µM*	-10.2%	8.2%	-47.7%	1.6
CC(=O)Nc1sc2c(c1CN1CCN(c3ccc(F)cc3)CC1)CCCC2	1.3%	50.1µM*	?	-36.0%	44.7µM*	2.3
CC(=O)N1CCc2c(sc(NC(=O)Cc3ccc(C)cc3C)c2C#N)C1	26.7µM*	-17.7%	?	14.0%	11.6%	-20.8
CCOC(=O)C1OC1(c1ccccc1)c1ccccc1 (stereo not drawn)	0.9%	.	-12.3%	19.8%	.	7.2
CN(/C=C1/C(=O)CNC1=O)CCO	16.8µM*	16.0%	-9.8%[11.4 µM]	-11.0%	?	-18.6
CC(C)CCn1c(SC(C)C#N)nc2ccccc2c1=O (stereo not drawn)	.	.	45.4%[57.1 µM]	54.1%[57 µM]	.	.
Cc1coc2c1c(C)cc1oc(=O)c(CC(=O)N[C@@H](CC(C)C)C(=O)O)c(C)c12	-14.3%	2.0%	-28.7%	18.5%	50.1µM*	-27.1
CCn1c(SCc2cccc(Br)c2)nnc1-c1nonc1NC(C)=O	.	1.3%	5.6%	56.7%	0.4%[59 µM]	.
COc1cc2nc(NC(=O)c3ccc(F)cc3Cl)sc(=O)c2cc1OC	?	-31.4%	-6.7%	-0.7%	35.5µM*	-1.5
Nc1nc(Nc2ccccc2)nc(N2CCCC2)c1[N+](=O)[O-]	1.3%	?	?	-9.6%	-7.5%	-11.0
C/C(=N\NC(=O)c1ccncc1)c1ccc(N2CCOCC2)cc1	-23.6%	2.6%	-3.1%	-0.9%	28.4%[12.7 µM]	0.1
O=C(Nc1ccccc1C(F)(F)F)N1CCC2(CC1)Oc1ccccc1C(=O)N2Cc1ccccc1F	.	-1.3%	-6.5%	13.7%	-2.2%[59 µM]	.
c1csc(-c2nn3c(C4COc5ccccc5O4)nnc3s2)c1 (stereo not drawn)	23.8µM*	-2.5%	-32.0%	-35.3%	5.01µM*	.
COc1ccc(/C=C/c2nnc(NC(=O)COc3ccc(Cl)cc3)s2)cc1	.	.	-5.4%[57.1 µM]	31.6%[57 µM]	.	.
OC(COCc1ccc2c(c1)OCO2)CN1CCC(Cc2ccccc2)CC1 (stereo not drawn)	2.3%	-20.8%	-19.0%	-3.9%	13.0%[12.7 µM]	-2.5
CC1(C)CCN2CCC(C)(C)c3c(O)ccc1c32	-11.5%	44.7µM*	56.2µM*	?	10µM*	-54.5*
O=C(Nc1ccc(F)cc1)c1cccc(N2CCCS2(=O)=O)c1	.	0.8%	1.9%	33.5%	7.0%[59 µM]	.
